Bioassay records deposited in PubChem BioAssay by several laboratories.
A selection: hits, their analogues and other compounds. The true share with any hit is near 21%.
MRP1 act = MRP-1 activation; H69AR cells + doxorubicin, viability rescue, CellTiter-Glo; viability increase, % at 10 µM; 140,000 tested, 0.61% active;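 active = viability gain under doxorubicin at or above a set limit, the compound median plus 3 SD, cut at about 4.7% in these data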;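 note: MRP-1 overexpressing cells given doxorubicin 25 µM after compound pretreatment; 18-22 h compound pretreatment then 72 h with doxorubicin before readout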
CYP2C9 inh = blocks human cytochrome P450 2C9; CYP2C9 Supersomes, luciferin-H conversion, luminescence; AID 777; inhibition, % at 5 µM; 96,000 tested, 20% active; P11712;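 active = blocking of liver enzyme CYP2C9 beyond about 50% at 5 µM, limit read from the data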
MRP resist rev = compounds reversing MRP-mediated drug resistance | H69AR cells + 2 uM doxorubicin, CellTiter-Glo, 72 h | differential viability (reversal), % at 10 µM | 85,000 tested, 0.04% active | AID 602;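 active = viability drop by adding the cancer drug above about 55%, with treated viability meeting a 40% cutoff, limit read from the data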;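 note: larger differential means the compound sensitizes cells more to doxorubicin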
CYP2C9 act = activators of human CYP2C9; AID 1024; 96,000 tested, 1.4% active; P11712; activation factor at 5 µM; recombinant CYP2C9, luciferin-H conversion, luminescence; active compounds read high; factor 1 = untreated enzyme, 0 = blocked;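 active = activation factor of 2 or more for CYP2C9 at a 5 µM dose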
CYP2C19 activ = cytochrome P450 2C19 (human) activation. P33261. recombinant CYP2C19, luciferin-H EGE luminescence; active compounds read high; 0 = fully inhibited enzyme, 1 = untreated enzyme. activation factor at 5 µM. 96,000 tested, under 10 active;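 active = activation factor of at least 2 at 5 µM in the primary screen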
Target sequence (P33261 whole entry, looked up): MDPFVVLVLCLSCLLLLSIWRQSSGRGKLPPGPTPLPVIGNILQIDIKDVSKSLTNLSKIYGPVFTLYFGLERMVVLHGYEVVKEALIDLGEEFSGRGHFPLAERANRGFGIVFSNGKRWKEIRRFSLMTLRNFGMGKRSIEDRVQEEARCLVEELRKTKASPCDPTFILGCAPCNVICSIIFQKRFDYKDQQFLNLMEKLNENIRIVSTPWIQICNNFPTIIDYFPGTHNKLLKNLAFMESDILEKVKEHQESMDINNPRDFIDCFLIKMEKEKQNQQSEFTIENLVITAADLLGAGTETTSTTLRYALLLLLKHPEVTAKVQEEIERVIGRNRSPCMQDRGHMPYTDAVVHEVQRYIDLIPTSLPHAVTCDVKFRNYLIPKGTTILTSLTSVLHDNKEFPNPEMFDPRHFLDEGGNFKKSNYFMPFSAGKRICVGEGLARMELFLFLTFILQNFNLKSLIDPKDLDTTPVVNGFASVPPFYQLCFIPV
CYP2C19 inh = inhibitors of human CYP2C19 | P33261 | CYP2C19 Supersomes, luciferin-H EGE luminescence, 30 min | inhibition, % at 5 µM | 96,000 tested, 21% active;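 active = CYP2C19 inhibition above a set limit at 5 µM in the primary screen, cut at about 50% in these data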
Each line names hits and unclear results; the compound was inactive in the other large screens.

Cn1cnnc1SCC(=O)Nc1sc2c(c1C(N)=O)CCC2	none
COc1cccc(CNC(=O)C2CCCN(S(=O)(=O)c3c(C)[nH]c(=O)[nH]c3=O)C2)c1 (configuration not stated)	none
Cc1cccc(C)c1Oc1nc(-c2ccccc2)ncc1S(=O)(=O)c1ccccc1	CYP2C9 inh 85 (no result: MRP resist rev)
COc1ccc(S(=O)(=O)N2CCCC(C(=O)Nc3cccnc3)C2)cc1Cl (configuration not stated)	none (no result: CYP2C9 inh, CYP2C9 act, CYP2C19 activ, CYP2C19 inh)
Cc1noc2ncnc(Oc3ccc(F)cc3)c12	none (no result: MRP resist rev)
COc1ccc(NC(=O)/C(Cl)=C(/Cl)S(=O)(=O)Cc2ccccc2)cn1	none
C=C(C)Cn1c(-c2ccccc2)nc2ccccc21	CYP2C19 inh 69
CN(C)S(=O)(=O)c1ccc(C(=O)Nc2nnc(SCc3cccc(F)c3)s2)cc1	none (no result: CYP2C9 inh, MRP resist rev, CYP2C9 act, CYP2C19 activ, CYP2C19 inh)
CCOC(=O)c1ccc(N2C(=O)C(O)=C(C(C)=O)C2c2ccccn2)cc1 (configuration not stated)	CYP2C9 inh 52
O=C(NN1C(=O)c2ccccc2NC1c1ccccn1)c1ccccc1 (configuration not stated)	none (no result: CYP2C9 inh, MRP resist rev, CYP2C9 act, CYP2C19 activ, CYP2C19 inh)
CCC(CC)c1nnc(NC(=O)c2c(-c3ccccc3)noc2C)s1	CYP2C9 inh 58
Cc1ccccc1OCCNc1ccc(C(F)(F)F)cc1[N+](=O)[O-]	CYP2C19 inh 75.0 (no result: MRP resist rev)
CC(C)c1ccc(NC(=O)N2CCC(c3nc4ccccc4o3)CC2)cc1	none
CCc1c(C(=O)NCc2ccc3c(c2)OCO3)[nH]c(C)c1C(C)=O	CYP2C9 inh 80.1
COc1cc(/C=C(\C#N)c2ccccn2)ccc1OCc1ccccc1Cl	MRP1 act 5.9 (no result: CYP2C9 inh, MRP resist rev, CYP2C9 act, CYP2C19 activ, CYP2C19 inh)
CCn1c(SCc2ccccc2)nnc1C1CCCCC1	none (no result: CYP2C9 inh, MRP resist rev, CYP2C9 act, CYP2C19 activ, CYP2C19 inh)
C/C(=N/NS(C)(=O)=O)c1ccc2ccccc2c1	CYP2C9 inh 73.4
O=C(Nc1ccccc1Sc1ccccc1)C1CCCO1 (configuration not stated)	CYP2C19 inh 68.8
O=C1c2ccccc2S(=O)(=O)N1CC1CC(c2ccc(Cl)cc2)=NO1 (configuration not stated)	none (no result: CYP2C9 inh, MRP resist rev, CYP2C9 act, CYP2C19 activ, CYP2C19 inh)
O=C(OCCCC(=O)N1CCOCC1)c1ccccc1	none
CC(=Nc1ccccc1)Nc1ccccc1	CYP2C19 inh 79
COc1ccc2nc(NC(=O)C3CCCN3S(=O)(=O)c3ccc(C)cc3)sc2c1 (configuration not stated)	CYP2C19 inh 68
O=C1Nc2ccc(S(=O)(=O)N3CCCC3C(=O)O)c3cccc1c23 (configuration not stated)	none
CCCCc1c(O)c2ccccc2n(CCCC)c1=O	none (no result: CYP2C9 inh, MRP resist rev, CYP2C9 act, CYP2C19 activ, CYP2C19 inh)
CCSc1nc(N2CCCCC2)c2c(c1C#N)CCCC2	CYP2C9 inh 93, CYP2C19 inh 69
COc1ccc(S(=O)(=O)N2CCCCCC2)cc1	CYP2C19 inh 51
Cc1[nH]n(-c2ccccc2)c(=O)c1/C=N\NC(=O)C1COc2ccccc2O1 (configuration not stated)	none (no result: CYP2C9 inh, MRP resist rev, CYP2C9 act, CYP2C19 activ, CYP2C19 inh)
COc1ccccc1CC(=O)NN1C(=O)c2ccccc2C1=O	none (no result: CYP2C9 inh, MRP resist rev, CYP2C9 act, CYP2C19 activ, CYP2C19 inh)
Cn1c(=O)c2c(nc(CN3CCC(C(N)=O)CC3)n2Cc2ccccc2F)n(C)c1=O	none
O=C(C1CCCN(S(=O)(=O)c2cnc[nH]2)C1)N1CCN(Cc2ccccc2)CC1 (configuration not stated)	none
O=S(=O)(CCc1nc2ccccc2o1)c1ccc(Cl)c(Cl)c1	none
Cc1ccc2nc(NC(=O)CSc3ncnc4c3oc3ccccc34)sc2c1	none
O=C1c2ccccc2C(=O)N1CN(C(=O)COc1ccccc1)c1ccccc1	CYP2C19 inh 58 (no result: MRP resist rev)
O=C(NCc1ccc(Cl)cc1)NCC(F)(F)F	none (no result: CYP2C9 inh, MRP resist rev, CYP2C9 act, CYP2C19 activ, CYP2C19 inh)
COc1ccccc1N1CCN(C/C(O)=C(\C#N)c2nc(-c3ccccc3)cs2)CC1	none
CC(=O)C1=C(O)C(=O)N(c2nccs2)C1c1ccccc1 (configuration not stated)	none
Cc1ccc2c(C)nc(/N=C(\N)NC(=O)N3c4ccccc4Sc4ccccc43)nc2c1	MRP1 act 11 (no result: CYP2C9 inh, MRP resist rev, CYP2C9 act, CYP2C19 activ, CYP2C19 inh)
Cc1ccc(C(=O)CC2(O)C(=O)N(Cc3ccccc3Cl)c3ccccc32)o1 (configuration not stated)	CYP2C19 inh 55.2
CCOc1ccccc1C(=O)N1CCC(n2nnc3cc(C(F)(F)F)ccc32)CC1	CYP2C9 inh 53, CYP2C19 inh 68
Cc1sc2nc3c(C(=O)N4CCN(c5ccccn5)CC4)cccn3c(=O)c2c1C	none (no result: MRP resist rev)
O=C(CCCOc1ccc(Cl)cc1)N1CCCCC1	CYP2C19 inh 98
COc1ccc(CCNC(=O)CN(C2CCCCC2)S(C)(=O)=O)cc1	none
COCCNS(=O)(=O)c1ccc(OCC(=O)OC)c(Cl)c1	none
Cc1cc(F)ccc1S(=O)(=O)Nc1ccccc1C(=O)Nc1ccccc1-c1nc2ccccc2[nH]1	none (no result: CYP2C9 inh, MRP resist rev, CYP2C9 act, CYP2C19 activ, CYP2C19 inh)
Cc1ccc(-c2nc3cc(N)ccc3o2)cc1	none
Cn1c(SCC(=O)N2CCCc3ccccc32)nnc1-c1ccco1	none
Cc1nnc(C)n1N1C(=O)c2cccc3cccc(c23)C1=O	CYP2C9 inh 81.1, CYP2C19 inh 62.4
O=C(c1cc2ccccc2o1)N1CCN=C1SCc1cccnc1	CYP2C9 inh 51.7
Cc1cccc2cc(C#N)c(NCCNS(=O)(=O)c3ccc4c(c3)OCCO4)nc12	CYP2C9 inh 56.9, CYP2C19 inh 53.1
NC1=NC(=O)/C(=C/c2c(OS(=O)(=O)c3ccc(Cl)cc3)ccc3ccccc23)S1	none (no result: CYP2C9 inh, MRP resist rev, CYP2C9 act, CYP2C19 activ, CYP2C19 inh)
O=C1CC(O)(c2ccccc2)C(c2ccccc2)=C1c1ccccc1 (configuration not stated)	none (no result: CYP2C9 inh, CYP2C9 act, CYP2C19 activ, CYP2C19 inh)
CNC(=O)c1cc2c(s1)CCCCCC2	none (no result: CYP2C9 inh, MRP resist rev, CYP2C9 act, CYP2C19 activ, CYP2C19 inh)
O=C1C(=C2CCCCC2)SC(=S)N1Cc1ccco1	CYP2C19 inh 60
CC(Sc1ccccc1)C(=O)Nc1ccccc1C(=O)N1CCOCC1 (configuration not stated)	none (no result: MRP resist rev)
O=C(CCN1CCN(c2ccc(Cl)cc2)CC1)Nc1ccccc1F	CYP2C9 inh 51
OC1CCCN(Cc2ccc3ccc4cccc5ccc2c3c45)C1 (configuration not stated)	none
CCn1cnc2cc(NS(=O)(=O)c3ccc(C)cc3)ccc21	CYP2C9 inh 84, CYP2C19 inh 89
Cc1ccc(-c2csc(NC(=O)C3CCN(S(=O)(=O)c4cccs4)CC3)n2)cc1	none (no result: CYP2C9 inh, MRP resist rev, CYP2C9 act, CYP2C19 activ, CYP2C19 inh)
Cc1nnc(SCc2ccccc2F)n1NCc1cccs1	CYP2C9 inh 55.4, CYP2C19 inh 92.9
O=S(=O)(c1ccc(Br)s1)N1CCC(Cc2ccccc2)CC1	CYP2C9 inh 56
Cc1cccc(OCCCSc2nc3ccc(C)cc3[nH]2)c1	CYP2C9 inh 77.7, CYP2C19 inh 86.2 (no result: MRP resist rev)
